Screening data deposited in PubChem by several laboratories.
This is a sample that favours compounds with a hit; in the whole collection about 3.1% have one here.
TRPM1 prom inh: reduces MITF-dependent TRPM1 promoter luciferase signal; SK-MEL-5 TRPM1 promoter luciferase, 24 h; inhibition, % at 12.5 µM; 0.83% of 330,000 active; AID 488899;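 active means mean inhibition across replicates of 60% or more, whatever share of single replicates reaches that level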
KKLEB tox: CF airway cell cytotoxicity counter-screen. 0.36% of 360,000 active. KKLEB CF airway cells viability, ATPlite luminescence, overnight; stronger effect = lower value; cells stimulated with P. aeruginosa culture filtrate. activity change (cytotoxicity), % at 5 µM;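 active means corrected activity change at or below -50% at 5 µM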
CF NFkB block: inhibitors of cystic fibrosis induced NF-kB. inhibition, % at 5 µM. 0.86% of 360,000 active. KKLEB NF-kB-GFP reporter, PAF-induced, GFP fluorescence overnight. AID 588850;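 active means at least 50% inhibition at 5 µM, scaled per plate between neutral and stimulator controls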;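 further: PAF is a Pseudomonas aeruginosa culture filtrate used as stimulus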
Peg3 prom inh-1: Peg3 promoter activity inhibition | inhibition, % at 20 µM | HeLa PEG-Prom luciferase reporter, luminescence, overnight | 1.7% of 360,000 active;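 active means inhibition of at least 50% at 20 µM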
HIF-2a block: blocks HIF-2a reporter activity. AID 624352. 786-0 RCC cells HIF-2a reporter, luciferase luminescence, overnight. 0.72% of 360,000 active. inhibition, % at 18.8 µM;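 active means inhibition of the luminescence signal of 40% or more relative to plate controls, in a single-dose primary screen at 18.75 µM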
ABHD5-PLIN5 inh: blocks binding of human ABHD5 to perilipin-5; Q00G26+Q8WTS1; Split G. princeps luciferase complementation, luminescence, 4 h; inhibition, % at 4 µM; AID 602281; 0.78% of 360,000 active;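 active means inhibition above the mean inhibition across every tested compound plus 3 SD, cut at about 22% in these data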
Target sequence (Q00G26 whole entry, looked up): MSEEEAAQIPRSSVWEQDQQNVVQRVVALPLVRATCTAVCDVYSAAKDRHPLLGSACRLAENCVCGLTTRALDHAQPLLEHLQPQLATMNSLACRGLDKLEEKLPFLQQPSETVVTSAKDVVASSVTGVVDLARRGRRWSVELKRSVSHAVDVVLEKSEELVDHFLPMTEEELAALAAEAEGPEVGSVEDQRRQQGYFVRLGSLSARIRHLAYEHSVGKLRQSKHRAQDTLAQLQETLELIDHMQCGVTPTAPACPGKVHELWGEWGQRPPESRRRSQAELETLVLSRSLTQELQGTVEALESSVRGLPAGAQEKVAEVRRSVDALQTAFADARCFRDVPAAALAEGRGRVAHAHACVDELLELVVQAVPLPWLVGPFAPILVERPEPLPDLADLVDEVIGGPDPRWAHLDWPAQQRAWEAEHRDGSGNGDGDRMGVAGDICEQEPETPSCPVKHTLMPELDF
Target sequence (Q8WTS1 whole entry, looked up): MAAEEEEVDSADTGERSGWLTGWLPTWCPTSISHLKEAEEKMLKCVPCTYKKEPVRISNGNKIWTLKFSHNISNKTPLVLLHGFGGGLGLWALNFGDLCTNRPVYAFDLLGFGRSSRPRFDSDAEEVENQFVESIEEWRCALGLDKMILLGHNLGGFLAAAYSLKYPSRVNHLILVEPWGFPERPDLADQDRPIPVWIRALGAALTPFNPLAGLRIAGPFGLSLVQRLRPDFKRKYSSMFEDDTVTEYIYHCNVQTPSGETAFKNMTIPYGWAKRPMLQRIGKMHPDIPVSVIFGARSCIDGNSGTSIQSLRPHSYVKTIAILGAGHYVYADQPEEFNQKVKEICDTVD
Peg3 prom inh-2: confirmation of Peg3 promoter inhibitors. shares compounds with Peg3 prom inh-1. HeLa PEG-Prom luciferase reporter, luminescence, overnight. inhibition, % at 20 µM. 84% of 1,300 active;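 active means at 20 µM dose, 40% or more inhibition averaged across four replicates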
Large screens that a line does not name were inactive (follow-up assays come after a bar, where shown).

COc1ccc(CNCCc2c(C)[nH]c3ccc(OC(F)(F)F)cc23)c(OC)c1	TRPM1 prom inh 92.2, Peg3 prom inh-1 99.4 | Peg3 prom inh-2 99.0
CCN(CC)C(=O)c1ccc(NC(=O)Nc2ccccc2F)cc1	Peg3 prom inh-1 55.8 | Peg3 prom inh-2 45.0
Cc1ccc(N2C(=O)NC(=O)/C(=C/c3ccoc3)C2=O)cc1	none
Cc1ccc(N2C(=O)NC(=O)/C(=C/C=C/c3ccco3)C2=O)cc1	TRPM1 prom inh 73.0, CF NFkB block 80.6, Peg3 prom inh-1 86.3, HIF-2a block 64.1 | Peg3 prom inh-2 inactive
CN1CCc2cc3c(c4c2C1Cc1ccccc1-4)OCO3 (configuration not stated)	Peg3 prom inh-1 70.8 | Peg3 prom inh-2 inactive
Cc1c(C=O)c2ccccc2n1Cc1cccc(F)c1	none
COc1cccc2c1C(=O)c1c(O)c3c(c(O)c1C2=O)CC(O)(C(C)=NO)CC3OC1CC(N)C(O)C(C)O1 (configuration not stated)	TRPM1 prom inh 70.1, Peg3 prom inh-1 98.9 | Peg3 prom inh-2 99.2
COc1ccc(OC)c(N=Cc2c(O)n(Cc3ccccc3)c(=S)[nH]c2=O)c1	none
O=C1NC(=O)C(=Cc2ccccc2[N+](=O)[O-])C(=O)N1	none
CC1=CC(O)C(O)C2(C)C1CC1OC(=O)C(O)C3C(C)C(O)C4(O)OCC13C42 (configuration not stated)	Peg3 prom inh-1 67.9 | Peg3 prom inh-2 44.9
COc1ccc(-n2nnnc2C(C2CC2)N2CCC(n3c(=O)[nH]c4ccccc43)CC2)cc1 (configuration not stated)	Peg3 prom inh-1 58.4 (no result: TRPM1 prom inh) | Peg3 prom inh-2 58.3
O=C1NC(=O)C(=Cc2ccc(-c3cc(Cl)ccc3[N+](=O)[O-])o2)C(=O)N1	TRPM1 prom inh inconclusive
Cc1ccccc1N1C(=O)CC(=O)NC1=O	none
CC(=O)OC1CC2(O)C3CCC4CC(O)CCC4(C)C3CCC2(C)C1C1=CC(=O)OC1 (configuration not stated)	TRPM1 prom inh 71.2, CF NFkB block 89.6, Peg3 prom inh-1 97.4, HIF-2a block 68.8 | Peg3 prom inh-2 98.5
CC(=O)c1cn(Cc2ccc(C#N)cc2)c2ccccc12	none
CCC(c1nnnn1-c1ccc2c(c1)OCCO2)N1CCC(n2c(=O)[nH]c3ccccc32)CC1 (configuration not stated)	KKLEB tox -76.4, CF NFkB block 78.9, Peg3 prom inh-1 78.5 (no result: TRPM1 prom inh) | Peg3 prom inh-2 79.6
O=C1NC(=S)N(c2ccccc2F)C(=O)/C1=C\c1cccs1	Peg3 prom inh-1 102.5, HIF-2a block 84.4 | Peg3 prom inh-2 83.0
N#CCCn1cc(C(=O)Nc2ccc(F)cc2)c(-c2ccccc2)n1	none
O=Cc1cn(Cc2ccc(F)cc2)c2ccccc12	Peg3 prom inh-1 77.6 | Peg3 prom inh-2 68.8
Cn1cccc1/C=C1/C(=O)NC(=S)N(Cc2ccc(F)cc2)C1=O	Peg3 prom inh-1 106.2 | Peg3 prom inh-2 63.1
O=C(CSC1c2ccccc2-c2ccccc21)N/N=C/c1ccccc1O	Peg3 prom inh-1 54.5 | Peg3 prom inh-2 63.7
CCC(c1nnnn1C1CCCCC1)N1CCC2(CC1)C(=O)NCN2c1ccccc1 (configuration not stated)	none (no result: TRPM1 prom inh)
O=Cc1cn(Cc2ccc([N+](=O)[O-])cc2)c2ccccc12	Peg3 prom inh-1 91.2 | Peg3 prom inh-2 79.7
O=C(Cc1cccs1)N1Cc2ccccc2-n2nncc2C1	none (no result: TRPM1 prom inh)
COC(=O)C1=C(c2cc3ccccc3o2)C[C@@H]2CC[C@H]1N2C(=O)NCc1cccc2ccccc12	none
N=C1c2ccccc2CN1c1ccc(F)c([N+](=O)[O-])c1	none
O=C1NC(=S)NC(=O)C1=Cc1cccc2cc3ccccc3cc12	TRPM1 prom inh 97.6, CF NFkB block 94.6, Peg3 prom inh-1 107.5 | Peg3 prom inh-2 100.0
CCN(CC)P(=O)(NC(=O)C(Cl)(Cl)Cl)N(CC)CC.[Cl-].[Cl-].[Cl-].[Nd+3]	none
O=C1NCN(c2ccccc2)C12CCN(C(c1nnnn1-c1ccc3c(c1)OCCO3)C1CC1)CC2 (configuration not stated)	none (no result: TRPM1 prom inh)
